# Reference: publication PMC9911399, “Two distinct binding modes provide the RNA-binding protein RbFox with extraordinary sequence specificity”
# Numbering of substitutions follows the chain as printed; changes in the protein carry UniProt numbers. The full ranking holds about 16,000 sequences; the median of “ka relative to ugcaugu” is about 0.0091, and the highest 2% start at about 0.032. The full list was thinned out, with the highest values kept by preference.
# T1: RBFOX1 RRM (Homo sapiens, UniProt Q9NWB1 109-208)
# T1 sequence: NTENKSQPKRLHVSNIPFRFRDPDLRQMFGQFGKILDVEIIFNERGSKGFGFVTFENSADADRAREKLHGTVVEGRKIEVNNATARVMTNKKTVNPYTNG
# B1: GUCGUGG (DNA:RNA)
# RNA: GGGAGACCGGAAUUCAGAUUGUCCGUCGUGGUUAAAUCCCGUCGUAGCCACCA
# DNA 1: CAATCTGAATTCCGGTCTCCC
# DNA 2: TGGTGGCTACGACGGGATT
# B2: GUGGUGG (DNA:RNA)
# RNA: B1 RNA with C27G
# DNA 1: CAATCTGAATTCCGGTCTCCC
# DNA 2: TGGTGGCTACGACGGGATT
# B3: GUGGUUG (DNA:RNA)
# RNA: B1 RNA with C27G, G30U
# DNA 1: CAATCTGAATTCCGGTCTCCC
# DNA 2: TGGTGGCTACGACGGGATT
# B4: CUGGAUG (DNA:RNA)
# RNA: B1 RNA with G25C, C27G, U29A, G30U
# DNA 1: CAATCTGAATTCCGGTCTCCC
# DNA 2: TGGTGGCTACGACGGGATT
# B5: UGCGAUG (DNA:RNA)
# RNA: B1 RNA with G25U, U26G, U29A, G30U
# DNA 1: CAATCTGAATTCCGGTCTCCC
# DNA 2: TGGTGGCTACGACGGGATT
# B6: UGCGCGA (DNA:RNA)
# RNA: B1 RNA with G25U, U26G, U29C, G31A
# DNA 1: CAATCTGAATTCCGGTCTCCC
# DNA 2: TGGTGGCTACGACGGGATT
# B7: UGCGAUC (DNA:RNA)
# RNA: B1 RNA with G25U, U26G, U29A, G30U, G31C
# DNA 1: CAATCTGAATTCCGGTCTCCC
# DNA 2: TGGTGGCTACGACGGGATT
# B8: CGGAUGU (DNA:RNA)
# RNA: B1 RNA with G25C, U26G, C27G, G28A, G31U
# DNA 1: CAATCTGAATTCCGGTCTCCC
# DNA 2: TGGTGGCTACGACGGGATT
# B9: UGGGAGA (DNA:RNA)
# RNA: B1 RNA with G25U, U26G, C27G, U29A, G31A
# DNA 1: CAATCTGAATTCCGGTCTCCC
# DNA 2: TGGTGGCTACGACGGGATT
# B10: UGGGGGA (DNA:RNA)
# RNA: B1 RNA with G25U, U26G, C27G, U29G, G31A
# DNA 1: CAATCTGAATTCCGGTCTCCC
# DNA 2: TGGTGGCTACGACGGGATT
# B11: UGGGAUG (DNA:RNA)
# RNA: B1 RNA with G25U, U26G, C27G, U29A, G30U
# DNA 1: CAATCTGAATTCCGGTCTCCC
# DNA 2: TGGTGGCTACGACGGGATT
# B12: CUGGAGA (DNA:RNA)
# RNA: B1 RNA with G25C, C27G, U29A, G31A
# DNA 1: CAATCTGAATTCCGGTCTCCC
# DNA 2: TGGTGGCTACGACGGGATT
# B13: UGGAUUU (DNA:RNA)
# RNA: B1 RNA with G25U, U26G, C27G, G28A, G30U, G31U
# DNA 1: CAATCTGAATTCCGGTCTCCC
# DNA 2: TGGTGGCTACGACGGGATT
# B14: UGGAUGU (DNA:RNA)
# RNA: B1 RNA with G25U, U26G, C27G, G28A, G31U
# DNA 1: CAATCTGAATTCCGGTCTCCC
# DNA 2: TGGTGGCTACGACGGGATT
# B15: CCCUGGA (DNA:RNA)
# RNA: B1 RNA with G25C, U26C, G28U, U29G, G31A
# DNA 1: CAATCTGAATTCCGGTCTCCC
# DNA 2: TGGTGGCTACGACGGGATT
# Target: T1, RBFOX1 RRM
# Test: EMSA; HiTS-Eq, 1 nM pool, 10 min; buffer printed only for the single-RNA assays: 10 mM Tris pH 7.5, 150 mM NaCl, 3.4 mM EDTA, 0.001% NP-40, 30 C
# Conditions: tags: His6 N-terminal (pET28a); label: 5' 32P
# In short: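 Purified RbFox RRM (wild type or mutant) was equilibrated for 10 min in 50 µL with 1 nM of a 5′-radiolabelled pool of RNA with 7 randomized nucleotides, its flanks annealed to DNA oligonucleotides, across increasing protein concentrations. Free RNA was separated by 8% native PAGE, excised, reverse-transcribed, PCR-barcoded and sequenced on an Illumina HiSeq 2500. Relative association constants came from read-count changes of each variant against the control reaction, normalised to the cognate motif.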
row,Binder,binding signal
1,B1,0.0185 KA relative to UGCAUGU
2,B2,0.0237 KA relative to UGCAUGU
3,B3,0.0321 KA relative to UGCAUGU
4,B4,0.0353 KA relative to UGCAUGU
5,B5,0.0369 KA relative to UGCAUGU
6,B6,0.0211 KA relative to UGCAUGU
7,B7,0.0166 KA relative to UGCAUGU
8,B8,0.0261 KA relative to UGCAUGU
9,B9,0.025 KA relative to UGCAUGU
10,B10,0.0155 KA relative to UGCAUGU
11,B11,0.0414 KA relative to UGCAUGU
12,B12,0.0188 KA relative to UGCAUGU
13,B13,0.0242 KA relative to UGCAUGU
14,B14,0.0494 KA relative to UGCAUGU
15,B15,0.013 KA relative to UGCAUGU
